Most compounds without a hit are left out; they make up all but 4.5% or so of the library.
Jurkat NFkB inh: lowers PMA/ionomycin-induced NF-kB signal in Jurkat cells | AID 435003 | actives 0.53% (n = 330,000) | PMA/ionomycin-induced NF-kB luciferase reporter, luminescence | inhibition, % at 4 µM; in the data active means inhibition above about 50%
697 NFkB inh: inhibitors of the PMA/ionomycin-induced NF-kB reporter in 697 B cells; 697 B-cell NF-kB luciferase reporter, 16 h; actives 0.33% (n = 330,000); inhibition, % at 4 µM; in the data active means inhibition above about 35%
aSyn 5UTR inh: MLPCN primary screen, SNCA 5' untranslated region; alpha-synuclein 5'UTR reporter, inhibitor activity; inhibition, % (tested at 7.5 µM); actives 0.82% (n = 300,000); in the data active means inhibition above about 60%;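 further: H4 neuroglioblastoma cells stably carrying SNCA 5'UTR luciferase fusion; 0% = DMSO wells and 100% = positive control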
CSC inhib: cancer stem cell inhibition. actives 1.1% (n = 300,000). inhibition, % at 7.5 µM. cancer stem cell-like cells viability, luminescence. AID 2717; in the data active means inhibition above about 75%; tested in HMLE shEcad cells
Mdm2 MdmX PPI: human Mdm2/MdmX binding inhibition | SaOS-2 split-luciferase Mdm2/MdmX complementation, luminescence | inhibition, % at 8 µM | actives 3% (n = 330,000);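 active means inhibition of at least 50% at 8 µM in the primary screen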
Target sequence (O15151 whole entry, looked up): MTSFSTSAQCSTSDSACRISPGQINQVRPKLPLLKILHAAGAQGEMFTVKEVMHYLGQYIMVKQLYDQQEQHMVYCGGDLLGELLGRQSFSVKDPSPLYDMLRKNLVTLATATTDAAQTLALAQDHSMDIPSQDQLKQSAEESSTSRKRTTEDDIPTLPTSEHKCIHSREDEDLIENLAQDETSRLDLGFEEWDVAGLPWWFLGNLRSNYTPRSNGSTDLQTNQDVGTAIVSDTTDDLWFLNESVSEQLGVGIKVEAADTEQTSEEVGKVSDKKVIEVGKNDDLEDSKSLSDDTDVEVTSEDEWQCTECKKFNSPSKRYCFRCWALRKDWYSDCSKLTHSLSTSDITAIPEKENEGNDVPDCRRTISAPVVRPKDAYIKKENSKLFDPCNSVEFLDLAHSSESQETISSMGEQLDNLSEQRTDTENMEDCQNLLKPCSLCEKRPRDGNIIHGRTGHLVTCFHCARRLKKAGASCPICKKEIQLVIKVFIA
Target sequence (Q00987 whole entry, looked up): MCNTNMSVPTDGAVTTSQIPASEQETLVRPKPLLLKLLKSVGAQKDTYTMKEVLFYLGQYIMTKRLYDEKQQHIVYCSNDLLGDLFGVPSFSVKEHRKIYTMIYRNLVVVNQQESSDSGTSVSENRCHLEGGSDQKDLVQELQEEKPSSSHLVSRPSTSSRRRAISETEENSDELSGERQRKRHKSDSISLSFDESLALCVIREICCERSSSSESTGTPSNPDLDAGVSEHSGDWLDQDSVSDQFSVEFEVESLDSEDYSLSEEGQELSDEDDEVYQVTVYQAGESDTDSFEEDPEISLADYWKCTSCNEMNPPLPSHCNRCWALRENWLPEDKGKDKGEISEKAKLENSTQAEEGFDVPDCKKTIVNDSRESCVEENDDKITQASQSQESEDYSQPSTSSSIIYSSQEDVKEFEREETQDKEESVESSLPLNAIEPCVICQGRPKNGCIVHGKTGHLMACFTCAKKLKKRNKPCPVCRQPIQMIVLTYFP
Gli-Sufu block: Gli-Sufu pathway antagonism; Sufu-KO-LIGHT fibroblasts, Gli luciferase reporter luminescence; inhibition, % at 5 µM; actives 0.74% (n = 340,000);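 active means inhibition above about 55%, limit read from the data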;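 further: 0% = DMSO-treated cells and 100% = wells with medium but no cells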
Mdm2-MdmX conf: human Mdm2/MdmX binding inhibition, confirmed | inhibition, % at 8 µM | shares compounds with Mdm2 MdmX PPI | actives 55% (n = 10,000) | luminescent assay; in the data active means inhibition above about 40%
FLuc counter: full-length luciferase inhibition in Mdm2/MdmX counter-screen; AID 504607; actives 77% (n = 6,200); inhibition, % at 8 µM; SaOS-2 full-length luciferase counterscreen, luminescence; shares compounds with Mdm2 MdmX PPI;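 active means mean inhibition at 8 µM reaching about 37%, which flags the compound as non-specific, limit read from the data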;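 further: p53-null SaOS-2 cells with luciferase driven by a doxycycline-inducible promoter; compound on cells about two nights before reading with doxycycline added after day one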
* hit, by the source's call.

For CCNc1ccc(C(=O)OCC)cc1NC(=O)c1cccc(S(=O)(=O)N(C)c2ccccc2)c1 the results were Jurkat NFkB inh 0.9, 697 NFkB inh 2.9, aSyn 5UTR inh 18.3, CSC inhib 15.7, Mdm2 MdmX PPI 18.1 and Gli-Sufu block 15.8.
COc1ccc(CN(C(=O)c2ccc(-c3ccccc3)[nH]2)C(C(=O)NC(C)(C)C)c2ccncc2)cc1 (centres undefined) was read as Jurkat NFkB inh -4.9, 697 NFkB inh 2.9, aSyn 5UTR inh -11.2, CSC inhib 23.7, Mdm2 MdmX PPI 52.0*, Gli-Sufu block 2.9, Mdm2-MdmX conf 37.7 and FLuc counter 83.3*.
`O=C(NNS(=O)(=O)c1ccccc1F)c1ccccc1-n1cccc1` gave Jurkat NFkB inh -6.2, 697 NFkB inh 5.2, aSyn 5UTR inh 1.4, CSC inhib -6.1, Mdm2 MdmX PPI 27.5 and Gli-Sufu block -11.2.
COc1ccc(-c2cc3c(=O)n(CC(=O)NC4CCN(Cc5ccccc5)CC4)ncn3n2)cc1 was read as Jurkat NFkB inh -4.5, 697 NFkB inh -13.4, aSyn 5UTR inh -40.4, CSC inhib -7.7, Mdm2 MdmX PPI 69.4*, Gli-Sufu block 17.6 and Mdm2-MdmX conf 12.6.
For COc1cccc(-c2ccc(C#N)c(SCC(=O)NCCc3cccc(Cl)c3)n2)c1 the results were Jurkat NFkB inh 8.9, 697 NFkB inh -10.5, aSyn 5UTR inh 15.0, CSC inhib -12.6, Mdm2 MdmX PPI 55.3*, Gli-Sufu block 13.2 and Mdm2-MdmX conf 12.1.
COc1cc(Cl)ccc1NC(=S)N(CCCN1CCOCC1)Cc1cn(C)c2ccccc12 was read as Jurkat NFkB inh 19.1, 697 NFkB inh -79.0, aSyn 5UTR inh 8.7, CSC inhib 7.8, Mdm2 MdmX PPI 55.2*, Gli-Sufu block 7.7 and Mdm2-MdmX conf 22.1.
For CCOC(=O)Cc1cnc(NC(=O)CSc2nc(N)cc(N)n2)s1 the results were Jurkat NFkB inh 15.6, 697 NFkB inh 9.7, aSyn 5UTR inh 4.0, CSC inhib -9.7, Mdm2 MdmX PPI 29.0 and Gli-Sufu block 0.0.
`COc1ccc(C2=NNC(=Nc3cc(S(=O)(=O)N(C)C)ccc3C)SC2)c(OC)c1` gave Jurkat NFkB inh 14.7, 697 NFkB inh 7.3, aSyn 5UTR inh 2.7, CSC inhib 1.2, Mdm2 MdmX PPI 66.7*, Gli-Sufu block 7.4, Mdm2-MdmX conf 49.6* and FLuc counter 54.4*.
`O=C(NCC(c1ccco1)N1CCc2ccccc21)C(=O)Nc1ccccc1F` (centres undefined) gave Jurkat NFkB inh -3.6, 697 NFkB inh 0.4, aSyn 5UTR inh -16.7, CSC inhib 0.3, Mdm2 MdmX PPI 22.3 and Gli-Sufu block -1.7.
COC(=O)N1C(=O)[C@](CC(C)C)(c2ccccc2)N1C(=O)OC was read as aSyn 5UTR inh -5.1, CSC inhib 7.3 and Gli-Sufu block -3.3.
Cc1cc2c(cc1C)N(C(=O)CSC1=NCCS1)C(C)(C)c1ssc(=S)c1-2 was read as Jurkat NFkB inh 5.2, 697 NFkB inh 12.4, aSyn 5UTR inh -17.1, Mdm2 MdmX PPI 42.7 and Gli-Sufu block 3.8.
Screening COc1ccc(OCC(=O)c2c[nH]c3ccccc23)cc1 returned Jurkat NFkB inh -44.9, 697 NFkB inh -20.3, aSyn 5UTR inh -90.3, CSC inhib -18.0, Mdm2 MdmX PPI -64.8 and Gli-Sufu block -25.4.
For COc1ccc(/C(N)=N/OC(=O)c2c(-c3ccccc3Cl)noc2C)cc1OC the results were Jurkat NFkB inh 7.5, 697 NFkB inh -24.8, aSyn 5UTR inh 37.0, CSC inhib 25.4, Mdm2 MdmX PPI 100.3*, Gli-Sufu block 1.4, Mdm2-MdmX conf 95.8* and FLuc counter 95.8*.
Screening COc1ccc(/C(C)=N/NC(=O)c2nnn(-c3nonc3N)c2-c2cccs2)cc1OC returned Jurkat NFkB inh 6.0, 697 NFkB inh -2.0, aSyn 5UTR inh 8.8, CSC inhib 6.5, Mdm2 MdmX PPI 59.1*, Gli-Sufu block -10.1 and Mdm2-MdmX conf -7.8.
O=[N+]([O-])c1ccc(S(=O)(=O)CC2CSc3nc4ccccc4n32)cc1 (centres undefined) was read as Jurkat NFkB inh 28.9, 697 NFkB inh -35.5, aSyn 5UTR inh -22.7, CSC inhib -6.1, Mdm2 MdmX PPI 0.3 and Gli-Sufu block 29.6.
`C=CCn1c(-c2ccc(OC)cc2)csc1=Nc1c(C)n(C)n(-c2ccccc2)c1=O` gave Jurkat NFkB inh 0.7, 697 NFkB inh 21.5, aSyn 5UTR inh 9.5, CSC inhib 3.2, Mdm2 MdmX PPI 16.0 and Gli-Sufu block -6.4.
COc1ccc(C2c3ccc(O)cc3Oc3ncn(CCN4CCOCC4)c(=N)c32)cc1OC (centres undefined) was read as Jurkat NFkB inh 11.2, 697 NFkB inh 10.4, aSyn 5UTR inh 15.0, CSC inhib -0.6, Mdm2 MdmX PPI 16.5 and Gli-Sufu block 2.3.
COc1ccc(NC(=S)N/N=C/c2cccn2Cc2ccc(F)cc2)cc1 was read as Jurkat NFkB inh -0.9, 697 NFkB inh -30.4, aSyn 5UTR inh -4.8, CSC inhib 5.1, Mdm2 MdmX PPI 17.6 and Gli-Sufu block -18.9.
`O=C(CCNC(=O)c1ccc(Br)cc1)NNC(=O)c1ccccc1` gave Jurkat NFkB inh -12.2, 697 NFkB inh 18.5, CSC inhib -23.0, Mdm2 MdmX PPI 11.0 and Gli-Sufu block -2.3.
For O=C(NCCCCNC(=O)C(F)(F)F)C(F)(F)F the results were Jurkat NFkB inh 3.5, 697 NFkB inh 9.6, aSyn 5UTR inh 4.8, CSC inhib -5.1, Mdm2 MdmX PPI 7.0 and Gli-Sufu block -4.9.
O=C(c1cnccn1)N1CCN(C/C=C/c2ccccc2)CC1 was read as Jurkat NFkB inh -9.2, 697 NFkB inh 16.0, aSyn 5UTR inh 24.2, CSC inhib -29.3, Mdm2 MdmX PPI 16.9 and Gli-Sufu block -20.7.
Screening CCn1c(=O)c(=O)[nH]c2c(=O)oc3ccc(S(=O)(=O)Nc4ccccc4)cc3c21 returned Jurkat NFkB inh 5.2, 697 NFkB inh 18.5, aSyn 5UTR inh -4.9, CSC inhib -6.9, Mdm2 MdmX PPI 14.5 and Gli-Sufu block -7.1.
Screening CCOc1ccc(N(CC(=O)NC2CCCCC2)C(=O)CSc2nnc(COc3ccccc3)o2)cc1 returned Jurkat NFkB inh 10.1, 697 NFkB inh -41.0, aSyn 5UTR inh 22.4, CSC inhib -9.1, Mdm2 MdmX PPI 54.7*, Gli-Sufu block 4.4 and Mdm2-MdmX conf 31.6.
COc1ccc(S(=O)(=O)N2CCCOC2CNC(=O)C(=O)NCCc2ccco2)cc1C (centres undefined) was read as Jurkat NFkB inh 42.9, 697 NFkB inh 1.7, aSyn 5UTR inh -21.9, CSC inhib 17.5, Mdm2 MdmX PPI 53.1*, Gli-Sufu block -2.2, Mdm2-MdmX conf 60.5* and FLuc counter 60.9*.

Screens deposited in PubChem BioAssay by several laboratories.
